# IL-1B inflam inh – inflammasome signaling inhibition, IL-1 beta readout; THP-1 LPS/ATP IL-1B secretion, AlphaLISA, 16 h; stronger effect = lower value; activity change, % at 57.5 µM; actives 4.7% (n = 360,000); AID 743279; in the data active means activity change below about -50%; inconclusive means mostly about -30% to -49%
#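 THP-1 cells pretreated 1 hr with compounds (up to 57.5 uM final), then stimulated with LPS (250 ng/mL final) plus ATP (1.25 mM final); secreted IL-1B measured by AlphaLISA after 16 hr, decreased signal indicating inhibition.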
# TDP1 cell noCPT – qHTS for Inhibitors of human tyrosyl-DNA phosphodiesterase 1 (TDP1): qHTS in cells in absence of CPT. DT40 Tdp1-/- hTDP1 cells, no CPT, ATP luminescence, 48 h. Potency, µM (doses to about 46.2 µM), inactives show at the top dose activity change, negative = growth inhibition, actives largely listed as inhibitors. actives 15% (n = 420,000). AID 686978, 2013; further: potency means the concentration at half of the fitted maximal effect; nearly all actives have a fitted effect of over 55% in size
#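 DT40 Tdp1-/-;hTDP1 cells, no CPT (DMSO vehicle only), 400 cells/well; compounds pin-transferred; ≥48 hr, 37 °C; CellTiter-Glo 30 min RT dark, luminescence read.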
# TDP1 inh – TDP1 (human) enzyme inhibition; actives 0.28% (n = 350,000); AID 485290; recombinant TDP1, AlphaScreen DNA substrate cleavage; Q9NUW8; Potency, µM (series often up to 130 µM), inactives show at the top dose activity change, negative = inhibition, usual class: inhibitors; further: potency means the concentration at half of the fitted maximal effect; nearly all actives have a fitted effect of over 40% in size
# Target sequence (Q9NUW8 whole entry, looked up): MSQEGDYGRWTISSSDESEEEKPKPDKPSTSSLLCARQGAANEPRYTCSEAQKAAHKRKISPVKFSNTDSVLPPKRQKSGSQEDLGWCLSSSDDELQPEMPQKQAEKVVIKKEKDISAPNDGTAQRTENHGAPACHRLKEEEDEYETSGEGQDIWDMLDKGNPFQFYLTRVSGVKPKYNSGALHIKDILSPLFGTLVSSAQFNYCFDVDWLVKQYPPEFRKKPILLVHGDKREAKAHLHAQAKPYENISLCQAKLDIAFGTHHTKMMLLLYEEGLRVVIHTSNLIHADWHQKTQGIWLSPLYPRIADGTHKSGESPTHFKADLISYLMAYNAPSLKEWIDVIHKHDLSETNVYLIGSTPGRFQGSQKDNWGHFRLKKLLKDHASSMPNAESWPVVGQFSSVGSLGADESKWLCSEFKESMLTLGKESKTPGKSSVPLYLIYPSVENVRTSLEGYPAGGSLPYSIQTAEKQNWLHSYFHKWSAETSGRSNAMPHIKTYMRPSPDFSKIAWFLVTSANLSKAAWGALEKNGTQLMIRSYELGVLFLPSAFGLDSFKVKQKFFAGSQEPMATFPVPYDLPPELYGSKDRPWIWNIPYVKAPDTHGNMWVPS
#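 Recombinant human Tdp1 (E. coli-expressed, 1 nM final) preincubated with compounds 15 min at room temperature, then 5'-biotin/3'-phosphotyrosine-FITC DNA substrate (15 nM final) added for 5 min. AlphaScreen beads (10 ug/ml final) added 10 min; cleavage lowers signal.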
# Giardia kill – kills Giardia lamblia; actives 0.15% (n = 340,000); activity change, % at 7.66 µM, hits read low; Giardia lamblia trophozoite viability; AID 540267; in the data active means activity change below about -80%; inconclusive means between about -30% and that limit;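 further: parasites exposed to compound for two days anaerobically before the ATP read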
#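 Luminescence from cellular ATP indicates surviving trophozoites (100 cells/well) following 48 hrs anaerobic compound treatment at 37 deg C; signal develops 15-30 min at room temperature.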
# TDP1 cell CPT – DT40-hTDP1 cell growth loss with CPT; chicken DT40 Tdp1-/-;hTDP1 cells + 20 nM CPT, ATP luminescence, 48 h; Potency, µM (titrated, usually from 46.2 µM), inactives show at the top dose activity change, negative = growth inhibition, hits mostly inhibitors; actives 12% (n = 420,000); further: potency means the concentration at half of the fitted maximal effect; nearly all actives have a fitted effect of over 55% in size
#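 Chicken DT40 Tdp1-/- cells complemented with human TDP1, 400 cells/well, exposed to compounds plus 20 nM camptothecin for at least 48 h at 37 C; viability read as ATP content by CellTiter-Glo luminescence.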
# ELG1 repair inh – ELG1-dependent DNA repair inhibition; Potency, µM (highest dose often 46.1 µM), without a hit: at the top dose activity change, negative = inhibition, actives largely listed as inhibitors; HEK293T ELG1-luciferase reporter, luminescence, 16 h; DNA damage induced by 5-fluorouridine; actives 2.3% (n = 330,000); AID 504467; further: potency means the concentration at half of the fitted maximal effect; nearly all actives have a fitted effect of over 55% in size
#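 In this reporter screen, reduction of luminescence relative to DMSO vehicle indicated activity. Compounds and 5-fluorouridine were added together to 2,000 cells per well, incubated for 16 hr at 37 °C, then developed with ONE-Glo.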
# Active calls of the source: *; ? = inconclusive; / = no result shown; [ ] = another dose, or the depositor's remark. A selection: hits, their analogues and other compounds. The true share with any hit is near 19%. Unless noted, the call rests on the fitted dose curve; in most records, active means well fitted curve in the direction sought with a large enough effect; inconclusive means small, poorly fitted or top-dose-only effect, or another doubt; inactive means no such curve, though single readings can be large; an effect the other way counts as inactive or inconclusive. On the % scale 0 is the no-effect control and ±100 the full control effect.
SMILES,IL-1B inflam inh,TDP1 cell noCPT,TDP1 inh,Giardia kill,TDP1 cell CPT,ELG1 repair inh
O=[N+]([O-])c1ccc2nc(-c3ccc(Cl)cc3)[nH]c2c1,?,16.4µM*,5.1%,-4.3,?,?
CSc1ccc(CCNC(=O)CN2C(=O)COc3ccc(S(=O)(=O)N4CCCC4)cc32)cc1,/,?,5.8%,/,23.1µM*,/
COc1ccccc1CCNC(=O)CCc1c(C)c2cc3c(C)c(C)oc3cc2oc1=O,/,16.4µM*,7.0%,/,18.4µM*,/
CCNc1nc(NC(C)(C)C)nc(N2CCCCC2)n1,-81.4*,20.6µM*,4.7%,-1.4,20.6µM*,-18.9%
CCOc1ccc(OCCSc2nc(C)cc(=O)[nH]2)cc1,15.0,20.6µM*,3.1%,-16.2,11.6µM*,?
CCOc1cccc(CN2CCC(n3nccc3NC(=O)CCCc3ccccc3)CC2)c1,?,?,4.4%,9.1,?,6.51µM*
Cc1cc2c(NCCc3ccccc3)ncnc2s1,-70.3*,1.03µM*,6.2%,-26.2,1.64µM*,?
COc1cccc(CNC(=O)CCNS(=O)(=O)c2ccc(Br)s2)c1,20.2,?,0.0%,-20.0,?,1.3%
Cc1ccc2c(=O)n3c(nc2c1)C(Cc1ccccc1)NC(=O)c1ccc(Cl)cc1-3 (stereo not given),/,/,0.8%,/,/,-16.8%
O=C(CSc1n[nH]c(-c2ccncc2)n1)Nc1ccccc1C(F)(F)F,32.4,10.3µM*,/,-21.4,18.4µM*,-3.5%
N#Cc1ccc(/C=C/C(=O)c2ccc3c(c2)OCO3)cc1,-68.7*,23.1µM*,0.0%,-27.1,16.4µM*,23.0%
CN(C)C(=S)NC(=O)C(c1ccccc1)c1ccccc1,-15.6,?,5.1%,2.7,8.2%,-6.3%
O=C(Nc1ccccn1)c1ccc(CN(c2ccccc2)S(=O)(=O)c2ccccc2)cc1,-19.1,?,2.7%,-8.0,?,18.3µM*
Cc1nc2ccc(NC(=O)c3nn(C(C)C)c(=O)c4ccccc34)cc2s1,-11.3,?,5.3%,6.9,?,?
O=C(N/N=C/c1cccc(O)c1)c1ccc(COc2ccccc2Br)cc1,-68.0*,?,-4.5%,-3.9,?,-15.1%
Oc1ccccc1C=NNC(=S)NC1CC2C=CC1C2 (stereo not given),117.8,?,/,/,?,/
CCOc1ncccc1C(=O)OC(C)C(=O)NC(=O)NC1CCCCC1 (stereo not given),44.9,?,-2.5%,-13.0,-97.4%,-3.0%
Cc1ccc(C)c(N2CCN(C(=O)c3cc4c(=O)n(Cc5ccco5)ccc4nc3C)CC2)c1,/,16.4µM*,9.7%,/,?,/
CSc1ncccc1C(=O)OCC(=O)c1ccc(C)s1,1.7,-14.6%,-0.9%,-6.4,-1.4%,16.2%
COC(=O)c1ccc(CN2CCCC(CNC(=O)Cc3ccc(OC)cc3)C2)cc1 (stereo not given),16.5,10.4%,/,4.4,-3.1%,-3.1%
O=C(NCCc1ccc(F)cc1)C(=O)NCC(c1ccc2c(c1)OCO2)N1CCOCC1 (stereo not given),/,-6.7%,-2.2%,/,-5.1%,/
COCCCNC(=O)c1ccc(NC(=O)N2CCCCc3ccccc32)cc1,/,-2.8%,2.8%,/,-1.2%,/
Cc1ccsc1C(=O)N1CCC1(C)C(=O)NS(=O)(=O)c1ccc(Br)cc1 (stereo not given),17.3,-1.7%,/,/,6.5%,/
O=C(NCC1CCC2(CCN(Cc3cnn(-c4ccc(F)cc4)c3)CC2)O1)c1ccccc1 (stereo not given),/,-26.5%,/,/,-8.8%,/
CCCCN(CC)CCCNC(=O)c1c(C)oc2ncnc(N3CCOCC3)c12,/,-16.3%,-2.1%,/,16.7%,/

# Source: PubChem
